The record followed here is publication PMC10726135, “HNF4α isoforms regulate the circadian balance between carbohydrate and lipid metabolism in the liver”.

Over roughly 18,000 sequences, “log2 normalized intensity” has its median near 0.36; the highest 2% begin near 7.3. Shown is part of a subset that was picked to be rich in the highest values.

In this assay the target is T1, HNF4alpha8 (COS-7 nuclear extract) (Homo sapiens, UniProt P41235-5 1-452).
T1 sequence: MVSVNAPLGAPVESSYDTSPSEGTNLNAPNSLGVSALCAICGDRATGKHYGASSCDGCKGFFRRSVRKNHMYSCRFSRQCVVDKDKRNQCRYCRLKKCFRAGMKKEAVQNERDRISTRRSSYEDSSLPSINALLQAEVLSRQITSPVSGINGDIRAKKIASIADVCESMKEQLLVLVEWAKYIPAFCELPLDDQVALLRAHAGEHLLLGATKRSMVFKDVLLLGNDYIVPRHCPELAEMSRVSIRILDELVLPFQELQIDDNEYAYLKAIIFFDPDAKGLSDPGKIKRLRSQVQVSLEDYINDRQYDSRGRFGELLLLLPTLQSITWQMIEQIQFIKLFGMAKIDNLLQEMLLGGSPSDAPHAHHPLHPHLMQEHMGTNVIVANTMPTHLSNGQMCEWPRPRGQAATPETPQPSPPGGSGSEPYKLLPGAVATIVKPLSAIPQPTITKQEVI
As to the kind of experiment: protein-binding microarray; COS-7 nuclear extract on double-stranded Agilent 4x180k PBM; binding buffer, salt, pH and temperature not given in the material; high values mean tight binding. The conditions noted are these: chain copies: 2; label: 3' end of strand 1 on the slide; dsDNA, one strand shown. The method in brief:
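Nuclear extracts came from COS-7 cells transiently transfected by CaPO4 with a human HNF4α isoform expression vector. They were applied to a custom Agilent SurePrint G3 4x180k array of ~60-nt oligonucleotides, made double-stranded, with ~44,000 test sequences spotted in quadruplicate. Bound HNF4α was imaged at 2-µm resolution on an Agilent G2565CA scanner. Binding signal was taken as background-corrected, normalized gProcessedSignal from Agilent software.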
Take “TGGTGCTATGTCCCTGACTGTGTGGCTTGCGCCTAGGGAGATTAGAGTATCGGTCGA”: the binding signal was 0.908 log2 normalized intensity.
With “TCAGTTTGGCTCTTATGTCCCTCCTGACCTGCCTAGGGAGATTAGAGTATCGGTCGA” the figure was 3.83 log2 normalized intensity.
In the case of “GGGGCAGAGTGAGCAGCACTTTTGGAGTTTGCCTAGGGAGATTAGAGTATCGGTCGA”, the binding signal was determined as 2.17 log2 normalized intensity.
Regarding “CTAGTGTACAGGTGACCTTTGGAATGAACCGCCTAGGGAGATTAGAGTATCGGTCGA”, the binding signal is 7.75 log2 normalized intensity.
Regarding “CCCACAGAGGGGGTTTGTTTTTTGCCCTTTGCCTAGGGAGATTAGAGTATCGGTCGA”, the binding signal is 5.27 log2 normalized intensity.
In the case of “AATGCCCAGGATTCCTTTTTCACTGCTCACGCCTAGGGAGATTAGAGTATCGGTCGA”, the binding signal came to -0.85 log2 normalized intensity.
Turning to “ATGCACGTGCTCCAGGAGGGGAGGAGGGTCGCCTAGGGAGATTAGAGTATCGGTCGA”, the binding signal worked out at 3.4 log2 normalized intensity.
In the case of “CCACCTGGAATGTGCTCCCGACTGCTCCACGCCTAGGGAGATTAGAGTATCGGTCGA”, the binding signal is 0.00529 log2 normalized intensity.
With “GACCTTTGAACACCACAAGTTTGAACTGCAGCCTAGGGAGATTAGAGTATCGGTCGA” the figure was 5.65 log2 normalized intensity.
As to “TGGACTTTGGTCCTGGTCAGACTTGCCACGGCCTAGGGAGATTAGAGTATCGGTCGA”, the binding signal was 5.42 log2 normalized intensity.
For “GTGGTCCTAAGACTGACCTTTGATCATTTGGCCTAGGGAGATTAGAGTATCGGTCGA”, the binding signal came to 9.52 log2 normalized intensity.
Regarding “TGAGACTTTGGACTTTTGAACTAAGGCTGGGCCTAGGGAGATTAGAGTATCGGTCGA”, the binding signal is 5.5 log2 normalized intensity.
In the case of “TTTGTTGCCTCTTTTCTGCTTTTGGAATTTGCCTAGGGAGATTAGAGTATCGGTCGA”, the binding signal came to 3.37 log2 normalized intensity.
Consider “CTTAGCAGTGGGAGACAGGCATTAACCCTTGCCTAGGGAGATTAGAGTATCGGTCGA”, for which the binding signal was 1.74 log2 normalized intensity.
On to “TTAGCCCAGTGAGACCCATTTTGGACTTTGGCCTAGGGAGATTAGAGTATCGGTCGA”, for which the binding signal worked out at 7.42 log2 normalized intensity.
Turning to “GAGGTCTGGACCCTTGGCACTTTCACGATAGCCTAGGGAGATTAGAGTATCGGTCGA”, the binding signal was 1.79 log2 normalized intensity.
For “AATAGCCCCAAATTCCTTTCAAACTGTATTGCCTAGGGAGATTAGAGTATCGGTCGA”, the binding signal came out at 1.37 log2 normalized intensity.
For “TGAATTCTGCAGCAGATGGCCAGCCTTTGGGCCTAGGGAGATTAGAGTATCGGTCGA”, the binding signal turned out to be -0.939 log2 normalized intensity.
With “CCAGAGCCTCCAAAGTCCGCTTGCCTGAGGGCCTAGGGAGATTAGAGTATCGGTCGA”, the binding signal amounted to -0.939 log2 normalized intensity.
For the sequence “CTAGGCAATCCCATGACCTTTGTACTAATGGCCTAGGGAGATTAGAGTATCGGTCGA”, the binding signal was determined as 8.3 log2 normalized intensity.
For “TCACCATATCCCTGAGAGGCCAGTTTGACCGCCTAGGGAGATTAGAGTATCGGTCGA”, the binding signal was 3.28 log2 normalized intensity.
With “TCCTCTATCTTCAAAGCCAGCAACGGTGAGGCCTAGGGAGATTAGAGTATCGGTCGA”, the binding signal came out at 0.0395 log2 normalized intensity.
For “CCGTCCTGTCCTGGACTTTCCTTTGTTGGGGCCTAGGGAGATTAGAGTATCGGTCGA”, the binding signal amounted to 2.84 log2 normalized intensity.
For “GTGAACCTTTGTCCCGTTATGGCACCAAGAGCCTAGGGAGATTAGAGTATCGGTCGA”, the binding signal came to 1.55 log2 normalized intensity.
In the case of “CAGTGGACTTTGTCCTTCATCTATCTCCTTGCCTAGGGAGATTAGAGTATCGGTCGA”, the binding signal stood at 5.95 log2 normalized intensity.
With “AGTCTGGAGGGGTGCGAAGGTCGAGGCCAGGCCTAGGGAGATTAGAGTATCGGTCGA”, the binding signal was determined as 3.39 log2 normalized intensity.
Consider “CGGTGAGGGATTGTTTAGGTACAAAGTCCAGCCTAGGGAGATTAGAGTATCGGTCGA”, for which the binding signal amounted to 8.89 log2 normalized intensity.
“CTGCAGATTGACTCAGGCATTCTGACCTTTGCCTAGGGAGATTAGAGTATCGGTCGA”: the binding signal was determined as 7.32 log2 normalized intensity.
For “CCACCCTATTGATGCAAGGACAATGTCTAGGCCTAGGGAGATTAGAGTATCGGTCGA”, the binding signal stood at 1.38 log2 normalized intensity.
With “GGGCTGAGGATGAGGACTTTGGTCTTATTAGCCTAGGGAGATTAGAGTATCGGTCGA” the figure was 4.45 log2 normalized intensity.
On to “GCCACGGTCAGCAATGTGGACTTTGTCCTGGCCTAGGGAGATTAGAGTATCGGTCGA”, for which the binding signal amounted to 10.2 log2 normalized intensity.
For “CCCCACCCCCACTGCCTGACCCCAAGTAATGCCTAGGGAGATTAGAGTATCGGTCGA”, the binding signal came out at 7.09 log2 normalized intensity.
For the sequence “GGACTAAGAATTGCTCAACCTGGACCTCATGCCTAGGGAGATTAGAGTATCGGTCGA”, the binding signal amounted to 1.89 log2 normalized intensity.
Turning to “TGGAGCATGACCCTTTGCAGGTGGGAGAGGGCCTAGGGAGATTAGAGTATCGGTCGA”, the binding signal was found to be 0.928 log2 normalized intensity.
With “AGTGCTGCATGCAAAAAGGCTGACCTTTGAGCCTAGGGAGATTAGAGTATCGGTCGA”, the binding signal turned out to be 8.62 log2 normalized intensity.
With “AGGGATTGTTTAGGTACAAAGTCCATTGGAGCCTAGGGAGATTAGAGTATCGGTCGA”, the binding signal is 8.46 log2 normalized intensity.
In the case of “TAGATAAGAGCTGAGGAAGTGCTGACCTTTGCCTAGGGAGATTAGAGTATCGGTCGA”, the binding signal is 6.57 log2 normalized intensity.
For the sequence “CCATATCACATTTTAAGGTCTGGCATTCTTGCCTAGGGAGATTAGAGTATCGGTCGA”, the binding signal came to 1.1 log2 normalized intensity.
With “TAAGATTCTGGTCAAAGGTCAATGAAGCTCGCCTAGGGAGATTAGAGTATCGGTCGA” the figure was 6.64 log2 normalized intensity.
For the sequence “TGGGGACCTTTGGGCTCTGACCCGAAGGGTGCCTAGGGAGATTAGAGTATCGGTCGA”, the binding signal was determined as 2.6 log2 normalized intensity.
Regarding “AGCTGCCCTTTGCACATGCCCCTCCCAGGGGCCTAGGGAGATTAGAGTATCGGTCGA”, the binding signal was 2.81 log2 normalized intensity.
On to “GGGGAGGGCAGGGTCAGAACCTGCCCATGAGCCTAGGGAGATTAGAGTATCGGTCGA”, for which the binding signal came out at 0.0112 log2 normalized intensity.
